We go through 40 molecules from PubChem BioAssay (NCATS).

Inconclusive results are not listed. The source made the active and inactive calls. Calls come from the whole dose curve; as a rule, active = well fitted cell-killing curve with a large enough effect; inconclusive = small, poorly fitted or top-dose-only effect, or effect the other way; inactive = no such curve, though single readings can be large or run the other way.
Potency is the fitted concentration of half-maximal effect.

The experiment is described as follows: Quantitative High-Throughput drug screen in 47 multiple myeloma cell lines against the NCATS MIPE library collection: UTMC2_PLB cell viability assay (AID 1919868). Note: nearly all actives have a fitted effect of over 55% in size. The settings on record: CellTiter-Glo ATP luminescence, 48 h; series mostly up to 45.8 µM. The text has this: PI: Beverly A. Mock Ph.D.
Laboratory of Cancer Biology and Genetics,
Center for Cancer Research, National Cancer Institute,
National Institute of Health, Bethesda, Maryland
Drug resistance and disease progression are common in multiple myeloma (MM) patients, underscoring the need for new therapeutic combinations. […] We hypothesized that effective combinations would reduce MYC expression and enhance p16 activity. […] These preclinical data identify potentially useful drug combinations for evaluation in drug-resistant MM and reveal potential mechanisms of combined drug sensitivity.
Described herein is the primary MIPE qHTS used to cherrypick compounds. Validated compounds were then further tested for potential synergistic activiy.
[1] Peat TJ, Gaikwad SM, Dubois W, Gyabaah-Kessie N, Zhang S, Gorjifard S, Phyo Z, Andres M, Hughitt VK, Simpson RM, Miller MA, Girvin AT, Taylor A, Williams D, D'Antonio N, Zhang Y, Rajagopalan A, Flietner E, Wilson K, Zhang X, Shinn P, Klumpp-Thomas C, McKnight C, Itkin Z, Chen L, Kazandijian D, Zhang J, Michalowski AM, Simmons JK, Keats J, Thomas CJ, Mock BA. Drug combinations identified by high-throughput screening promote cell cycle transition and upregulate Smad pathways in myeloma. Cancer Lett. 2023 Aug 1;568:216284. doi: 10.1016/j.canlet.2023.216284. Epub 2023 Jun 24. PMID: 37356470; PMCID: PMC10408729.
SEQUENCE No. (e.g., 1, 2, 3, etc.); […] (e.g., Cells, Incubation, Reagent, etc.); VALUE and DESCRIPTION.
1; Cells; 5 uL; white, solid bottom 1536-well Greiner assay plate.
2; Compounds; 23 nL; Kalypsis pin tool (Wako USA) equipped with a 1536-well pin head to transfer to the assay plates.
3; Incubation; 48 hours; 37C incubation.
4; Reagent;5uL; CellTiter Glo (Promega).
5; Detector; 425V; Luminescence; Viewlux PerkinElmer.
NOTES (numbers refer to Sequence numbers above)
1. The cell-based screening methods employed in this study were like those previously published. Briefly, the corresponding myeloma cell lines were screened in 1,536-well plates with 500 cells, 5-uL per well for inhibition of cell viability (assessed by measuring ATP levels with CellTiterGlo).
2. NCATS MIPE 4.0 library of approved and investigational drugs were added using the Kalypsis pin tool. Wells treated with DMSO only for 100% viability and media only for 0% viability were used as controls.
3. The assay plates were covered and incubated for 48 hours in a 37C, 5% CO2 incubator with controlled humidity.
4. After 48 hours, CellTilter-GloTM luminescent substrate mix (Promega) reagent was added to the assay plate and plates we incubated for 5 min at room temperature.
5. Signal was measured as median relative luminescence units on a ViewLux (PerkinElmer) multiplate reader.
[1] Heske CM, Davis MI, Baumgart JT, Wilson K, Gormally MV, Chen L, Zhang X, Ceribelli M, Duveau DY, Guha R, Ferrer M, Arnaldez FI, Ji J, Tran HL, Zhang Y, Mendoza A, Helman LJ, Thomas CJ. Matrix Screen Identifies Synergistic Combination of PARP Inhibitors and Nicotinamide Phosphoribosyltransferase (NAMPT) Inhibitors in Ewing Sarcoma. Clin Cancer Res. 2017 Dec 1;23(23):7301-7311. doi: 10.1158/1078-0432.CCR-17-1121. Epub 2017 Sep 12. PMID: 28899971; PMCID: PMC6636827.
Regarding `COC(=O)C1=C(C)NC(C)=C(C(=O)OCCCN2CCC(c3ccccc3)(c3ccccc3)CC2)C1c1cccc([N+](=O)[O-])c1` (stereo not given), the Potency result is “inactive”.
For `O=C1NC(=O)C(c2ccccc2[N+](=O)[O-])=C1Nc1ccc(O)c(Cl)c1` the value was “inactive”; for `CCN(CC)CCOc1ccc(Nc2ncc3cc(-c4c(Cl)cccc4Cl)c(=O)n(C)c3n2)cc1`, 0.132 µM (active); for `O=C(O)c1cccnc1Nc1cccc(C(F)(F)F)c1`, “inactive”.
For `Nc1nc(N)c(N=O)c(OCC2CCCCC2)n1` the value was 5.26 µM (active); for `O=c1c(O)c(-c2cc(O)c(O)c(O)c2)oc2cc(O)cc(O)c12`, “inactive”.
In the case of `Cc1c(C(=O)NN2CCCCC2)nn(-c2ccc(Cl)cc2Cl)c1-c1ccc(Cl)cc1`, the Potency was 20.9 µM (active).
For `CN(C)c1ccc2nc3ccc(=[N+](C)C)cc-3sc2c1` the value was 1.48 µM (active).
As to `Cc1cccc(CN2CCN(C(c3ccccc3)c3ccc(Cl)cc3)CC2)c1` (stereo not given), the Potency was 20.9 µM (active).
With `C[Se]CCC(N)C(=O)O` (stereo not given) the entry was “inactive”.
`CCCOc1ccc2nc(NC(=O)OC)[nH]c2c1`: the Potency was 0.0209 µM (active).
For `Cc1ccc(C(=O)c2cc(O)c(O)c([N+](=O)[O-])c2)cc1` the value was 26.4 µM (active); for `CC[C@]1(O)C[C@H]2CN(CCc3c([nH]c4ccccc34)[C@@](C(=O)OC)(c3cc4c(cc3OC)N(C=O)[C@H]3[C@@](O)(C(=O)OC)[C@H](OC(C)=O)[C@]5(CC)C=CCN6CC[C@]43[C@@H]65)C2)C1`, 0.0093 µM (active); for `CCCCCCCCOc1ccccc1C(=O)Nc1ccc(C(=O)OCC[N+](C)(CC)CC)cc1`, 16.6 µM (active).
With `Nc1ccc(S(N)(=O)=O)cc1`, the Potency entry was “inactive”.
For `CN(C)C(=O)[C@H](O)[C@H](Cc1ccccc1)NC(=O)c1cc2cc(Cl)ccc2[nH]1` the value was 3.32 µM (active); for `CN(C)CCc1c[nH]c2ccc(Cn3cncn3)cc12`, “inactive”; for `CC(C)C[C@H](NC(=O)[C@H](Cc1ccccc1)NC(=O)c1cnccn1)B(O)O`, 0.148 µM (active).
For `Cc1cc(=O)c2c(O)c3c(O)cc(=O)c4c3c3c(cc(O)c1c23)C(C)(C)C=4O` the value was 0.296 µM (active).
With `N=C(N=C(N)N)N1CCOCC1` the entry was “inactive”.
On to `NC(=NCc1ccccc1)NC(=O)c1nc(Cl)c(N)nc1N`, for which the Potency result is “inactive”.
As for `COc1ccc2cc([C@H](C)C(=O)O)ccc2c1`, the Potency was 23.5 µM (active).
Turning to `C[C@H](Cn1cnc2c(N)ncnc21)OCP(=O)(O)O`, the Potency entry was “inactive”.
`CCC[C@@H]1C[C@@H](C(=O)N[C@@H]([C@H]2O[C@H](SC)[C@H](O)[C@@H](O)[C@H]2O)[C@@H](C)O)N(C)C1`: the Potency was 0.0166 µM (active).
With `Nc1nc(Cl)nc2c1ncn2[C@H]1C[C@H](O)[C@@H](CO)O1` the figure was 2.35 µM (active); with `Clc1ccc2c(N3CCN(CCCN4CCN(c5ccnc6cc(Cl)ccc56)CC4)CC3)ccnc2c1`, “inactive”.
In the case of `COC1=C(OC)C(=O)C(CCCCCCCCCCO)=C(C)C1=O`, the Potency is 26.4 µM (active).
On to `Oc1ccc(OCc2ccccc2)cc1`, for which the Potency result is “inactive”.
For `O=C(NOCC1CC1)c1ccc(F)c(F)c1Nc1ccc(I)cc1Cl` the value was 13.2 µM (active).
For `Cc1ncc([N+](=O)[O-])n1CC(C)O` (stereo not given) the value was 18.7 µM (active); for `Cc1nc(-c2ccc(OCC(C)C)c(C#N)c2)sc1C(=O)O`, “inactive”.
With `O=Nc1c(-c2c(O)[nH]c3cc(Br)ccc23)[nH]c2ccccc12` the figure was 8.33 µM (active).
Consider `S=c1nc[nH]c2nc[nH]c12`, for which the Potency was 14.8 µM (active).
For the molecule `O=C(CCc1ccc(O)cc1)c1c(O)cc(O)cc1O`, the Potency was 0.332 µM (active).
As to `COc1cc(Nc2c(C#N)cnc3cc(OCCCN4CCN(C)CC4)c(OC)cc23)c(Cl)cc1Cl`, the Potency is 0.526 µM (active).
For `O=c1oc2cc(O)ccc2s1` the value was “inactive”; for `CN(c1nccc(=O)[nH]1)C1CCN(c2nc3ccccc3n2Cc2ccc(F)cc2)CC1`, 16.6 µM (active).
With `Cc1cc2c(s1)Nc1ccccc1N=C2N1CCN(C)CC1` the entry was “inactive”.
For `O=C(OC1C[C@H]2CC[C@@H](C1)[N+]21CCCC1)C(O)(c1ccccc1)c1ccccc1` (stereo not given in full) the value was “inactive”.
Regarding `C[C@@H](N)C1CCC(C(=O)Nc2ccncc2)CC1` (stereo not given in full), the Potency is 6.62 µM (active).
